# Results from the supplement of paper PMC8728848.
# This is one part of a sample in which the strongest signals are shown more often than they occur.
# B1: OGAN (protein)
# chain: MVQKESQATLEERESELSSNPAASAGASLEPPAAPAPGEDNPAGAGGAAVAGAAGGARRFLCGVVEGFYGRPWVMEQRKELFRRLQKWELNTYLYAPKDDYKHRMFWREMYSVEEAEQLMTLISAAREYEIEFIYAISPGLDITFSNPKEVSTLKRKLDQVSQFGCRSFALLFNDIDHNMCAADKEVFSSFAHAQVSITNEIYQYLGEPETFLFCPTEYCGTFCYPNVSQSPYLRTVGEKLLPGIEVLWTGPKVVSKEIPVESIEEVSKIIKRAPVIWDNIHANDYDQKRLFLGPYKGRSTELIPRLKGVLTNPNCEFEANYVAIHTLATWYKSNMNGVRKDVVMTDSEDSTVSIQIKLENEGSDEDIETDVLYSPQMALKLALTEWLQEFGVPHQY
# Key:
# Test in all cases: glycan array binding signal (z-score within array); higher = stronger binding
# Conditions in all cases: glycan notation: IUPAC condensed, linker removed
# Gal3S6S(b1-4)GlcNAc = target: Gal3S6S(b1-4)GlcNAc
# How it was run: (§1)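 Glycan array data came from 3228 arrays in the Consortium for Functional Glycomics database, and only arrays with an available protein sequence were kept. Glycan names were put into IUPAC-condensed notation, and columns mapping to the same glycan were averaged. The binding signal is a within-array Z-score, averaged across arrays of one protein sequence run at different concentrations or buffers and across linkers. A negative Z-score can be read as non-binding.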
# [1] = target: Glc(a1-4)Glc(a1-4)Glc(a1-4)Glc
# How it was run: as §1
# [2] = target: GlcA3S(b1-3)Gal(b1-4)GlcNAc(b1-2)Man
# How it was run: as §1
# [3] = target: GlcNAc(a1-3)Gal(b1-4)GlcNAc
# How it was run: as §1
# [4] = target: GlcNAc(a1-4)Gal(b1-4)GlcNAc(b1-3)Gal(b1-4)GlcNAc(b1-3)Gal(b1-4)GlcNAc
# How it was run: as §1
# [5] = target: GlcNAc(a1-4)Gal(b1-4)GlcNAc(b1-3)Gal(b1-4)[Fuc(a1-3)]GlcNAc(b1-3)Gal(b1-4)[Fuc(a1-3)]GlcNAc
# How it was run: as §1
# [6] = target: GlcNAc(b1-2)Man(a1-3)[GlcNAc(b1-4)][GlcNAc(b1-2)Man(a1-6)]Man(b1-4)GlcNAc(b1-4)[Fuc(a1-6)]GlcNAc
# How it was run: as §1
# [7] = target: GlcNAc(b1-3)Gal(b1-3)GalNAc
# How it was run: as §1
# [8] = target: GlcNAc(b1-3)Gal(b1-4)GlcNAc
# How it was run: as §1
# [9] = target: GlcNAc(b1-3)Gal(b1-4)GlcNAc(b1-2)Man(a1-3)[GlcNAc(b1-3)Gal(b1-4)GlcNAc(b1-2)Man(a1-6)]Man(b1-4)GlcNAc(b1-4)GlcNAc
# How it was run: as §1
# [10] = target: GlcNAc(b1-3)Gal(b1-4)GlcNAc(b1-3)Gal(b1-4)GlcNAc
# How it was run: as §1
# [11] = target: GlcNAc(b1-3)Gal(b1-4)GlcNAc(b1-3)Gal(b1-4)GlcNAc(b1-3)Gal(b1-4)GlcNAc(b1-3)Gal(b1-4)GlcNAc(b1-2)[GlcNAc(b1-3)Gal(b1-4)GlcNAc(b1-3)Gal(b1-4)GlcNAc(b1-3)Gal(b1-4)GlcNAc(b1-3)Gal(b1-4)GlcNAc(b1-6)]Man(a1-6)[GlcNAc(b1-3)Gal(b1-4)GlcNAc(b1-3)Gal(b1-4)GlcNAc(b1-3)Gal(b1-4)GlcNAc(b1-3)Gal(b1-4)GlcNAc(b1-2)Man(a1-3)]Man(b1-4)GlcNAc(b1-4)[Fuc(a1-6)]GlcNAc
# How it was run: as §1
# [12] = target: GlcNAc(b1-3)Gal(b1-4)GlcNAc(b1-6)[GlcNAc(b1-3)Gal(b1-3)]GalNAc
# How it was run: as §1
# [13] = target: GlcNAc(b1-3)[GlcNAc(b1-4)][GlcNAc(b1-6)]GlcNAc
# How it was run: as §1
# Kdn(a2-3)Gal(b1-4)Glc = target: Kdn(a2-3)Gal(b1-4)Glc
# How it was run: as §1
# Man(a1-2)Man(a1-3)Man = target: Man(a1-2)Man(a1-3)Man
# How it was run: as §1
# [14] = target: Man(a1-2)Man(a1-3)[Man(a1-2)Man(a1-6)]Man(a1-6)[Man(a1-2)Man(a1-2)Man(a1-3)]Man(b1-4)GlcNAc(b1-4)GlcNAc
# How it was run: as §1
# MurNAc(b1-4)GlcNAc = target: MurNAc(b1-4)GlcNAc
# How it was run: as §1
# [15] = target: Neu5Ac(a2-3)Gal(b1-3)GalNAc(b1-3)Gal(a1-4)Gal(b1-4)Glc
# How it was run: as §1
# [16] = target: Neu5Ac(a2-3)Gal(b1-3)GalNAc(b1-4)[Neu5Ac(a2-8)Neu5Ac(a2-3)]Gal(b1-4)Glc
# How it was run: as §1
# [17] = target: Neu5Ac(a2-3)Gal(b1-4)GlcNAc(b1-2)Man(a1-3)[Neu5Ac(a2-6)Gal(b1-4)GlcNAc(b1-2)Man(a1-6)]Man(b1-4)GlcNAc(b1-4)GlcNAc
# How it was run: as §1
# [18] = target: Neu5Ac(a2-3)Gal(b1-4)GlcNAc(b1-3)GalNAc
# How it was run: as §1
# [19] = target: Neu5Ac(a2-3)Gal(b1-4)[Fuc(a1-3)]GlcNAc(b1-3)Gal
# How it was run: as §1
# [20] = target: Neu5Ac(a2-6)Gal(b1-4)GlcNAc(b1-2)Man(a1-3)[Gal(b1-4)GlcNAc(b1-2)Man(a1-6)]Man(b1-4)GlcNAc(b1-4)GlcNAc
# How it was run: as §1
# [21] = target: Neu5Ac(a2-6)Gal(b1-4)GlcNAc(b1-2)Man(a1-3)[GlcNAc(b1-4)][Neu5Ac(a2-6)Gal(b1-4)GlcNAc(b1-2)Man(a1-6)]Man(b1-4)GlcNAc(b1-4)GlcNAc
# How it was run: as §1
# [22] = target: Neu5Ac(a2-6)Gal(b1-4)GlcNAc(b1-3)Gal(b1-4)GlcNAc(b1-3)Gal(b1-4)GlcNAc(b1-2)Man(a1-3)[Neu5Ac(a2-6)Gal(b1-4)GlcNAc(b1-3)Gal(b1-4)GlcNAc(b1-3)Gal(b1-4)GlcNAc(b1-2)Man(a1-6)]GalNAc
# How it was run: as §1
# [23] = target: Neu5Ac(a2-6)Gal(b1-4)GlcNAc6S
# How it was run: as §1
# [24] = target: Neu5Ac(a2-8)Neu5Ac(a2-3)[Gal(b1-3)GalNAc(b1-4)]Gal(b1-4)Glc
# How it was run: as §1
# [25] = target: Neu5Gc(a2-6)Gal(b1-4)GlcNAc
# How it was run: as §1
# [26] = target: Neu5Gc(b2-6)Gal(b1-4)GlcNAc
# How it was run: as §1
binder,measurement,setting,value
B1,glycan array binding signal (z-score),Gal3S6S(b1-4)GlcNAc,-0.035
same,glycan array binding signal (z-score),[1],0.06
same,glycan array binding signal (z-score),[2],-0.022
same,glycan array binding signal (z-score),[3],-0.068
same,glycan array binding signal (z-score),[4],-0.058
same,glycan array binding signal (z-score),[5],-0.057
same,glycan array binding signal (z-score),[6],-0.074
same,glycan array binding signal (z-score),[7],-0.035
same,glycan array binding signal (z-score),[8],-0.063
same,glycan array binding signal (z-score),[9],-0.058
same,glycan array binding signal (z-score),[10],-0.055
same,glycan array binding signal (z-score),[11],0.044
same,glycan array binding signal (z-score),[12],-0.052
same,glycan array binding signal (z-score),[13],-0.047
same,glycan array binding signal (z-score),Kdn(a2-3)Gal(b1-4)Glc,-0.059
same,glycan array binding signal (z-score),Man(a1-2)Man(a1-3)Man,-0.01
same,glycan array binding signal (z-score),[14],-0.036
same,glycan array binding signal (z-score),MurNAc(b1-4)GlcNAc,-0.024
same,glycan array binding signal (z-score),[15],-0.065
same,glycan array binding signal (z-score),[16],-0.051
same,glycan array binding signal (z-score),[17],-0.048
same,glycan array binding signal (z-score),[18],-0.082
same,glycan array binding signal (z-score),[19],-0.094
same,glycan array binding signal (z-score),[20],-0.055
same,glycan array binding signal (z-score),[21],-0.034
same,glycan array binding signal (z-score),[22],0.039
same,glycan array binding signal (z-score),[23],-0.052
same,glycan array binding signal (z-score),[24],-0.052
same,glycan array binding signal (z-score),[25],-0.071
same,glycan array binding signal (z-score),[26],-0.021
